Results from the supplement of paper PMC10849652.
The full data set covers some 7,900 targets. This sample favours those with a hit. About 0.6% of all pairs of compound and target were hits. Values without a mark were called inactive.

Tests used:
Experiment in all cases: log2 fold change, soluble protein after heating vs DMSO (PISA); higher = thermal stabilisation; K562 cells, 10 uM, 30 min; active = over 0.2 and 3.5 SD of the protein, either way, in both replicates (recomputed)
[1] = compound: CS(=O)(=O)c1ccc(-c2cnc(N)c(C(=O)Nc3ccccc3)n2)cc1
Summary of the method: (§1)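 Quantification of soluble protein used TMTpro 16plex LC-MS/MS, with channel sums equalised. Samples were the supernatant after 21,000xg for 90 min of pooled aliquots from K562 cells (2×10^6 cells/mL) treated with 10 μM compound for 30 min, heated for 3 min over 48°C-58°C, and extracted in PBS with 0.5% NP-40 at 4°C. Values, from duplicates, describe thermal stability against control samples on a log2 fold-change scale.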

crizotinib = compound: C[C@@H](Oc1cc(-c2cnn(C3CCNCC3)c2)cnc1N)c1c(Cl)ccc(F)c1Cl [crizotinib]
Summary of the method: as §1

[2] = compound: C[C@@H]1COCCN1C2=NC(=NC(=C2)C3(CC3)S(=O)(=O)C)C4=C5C=CNC5=CC=C4
Summary of the method: as §1

[3] = compound: C[C@H](C1=CC=C(C=C1)C(=O)NC2=C3C=CNC3=NC=C2)N
Summary of the method: as §1

duvelisib = compound: C[C@H](Nc1ncnc2nc[nH]c12)c1cc2cccc(Cl)c2c(=O)n1-c1ccccc1 [duvelisib]
Summary of the method: as §1

gandotinib = compound: Cc1cc(Nc2cc(CN3CCOCC3)c3nc(C)c(Cc4ccc(Cl)cc4F)n3n2)n[nH]1 [gandotinib]
Summary of the method: as §1

tozasertib = compound: Cc1cc(Nc2cc(N3CCN(C)CC3)nc(Sc3ccc(NC(=O)C4CC4)cc3)n2)n[nH]1 [tozasertib]
Summary of the method: as §1

[4] = compound: Cc1cc(SCc2sc(-c3ccc(C(F)(F)F)cc3)nc2C)ccc1OCC(=O)O
Summary of the method: as §1

doramapimod = compound: Cc1ccc(-n2nc(C(C)(C)C)cc2NC(=O)Nc2ccc(OCCN3CCOCC3)c3ccccc23)cc1 [doramapimod]
Summary of the method: as §1

ispinesib = compound: Cc1ccc(C(=O)N(CCCN)[C@@H](c2nc3cc(Cl)ccc3c(=O)n2Cc2ccccc2)C(C)C)cc1 [ispinesib]
Summary of the method: as §1

bafetinib = compound: Cc1ccc(NC(=O)c2ccc(CN3CC[C@H](N(C)C)C3)c(C(F)(F)F)c2)cc1Nc1nccc(-c2cncnc2)n1 [bafetinib]
Summary of the method: as §1

[5] = compound: Cc1cccc(CC(=O)N2CCc3c2ccc(-c2cn(C)c4ncnc(N)c24)c3F)n1
Summary of the method: as §1

nilotinib = compound: Cc1cn(-c2cc(NC(=O)c3ccc(C)c(Nc4nccc(-c5cccnc5)n4)c3)cc(C(F)(F)F)c2)cn1 [nilotinib]
Summary of the method: as §1

[6] = compound: Cc1nc(Nc2n[nH]c3c2CN(C(=O)N[C@H](CN(C)C)c2ccccc2)C3(C)C)c2sccc2n1
Summary of the method: as §1

dasatinib = compound: Cc1nc(Nc2ncc(C(=O)Nc3c(C)cccc3Cl)s2)cc(N2CCN(CCO)CC2)n1 [dasatinib]
Summary of the method: as §1

[7] = compound: Cc1ncc(-c2ccnc(Nc3ccc(S(C)(=O)=O)cc3)n2)n1C(C)C
Summary of the method: as §1

[8] = compound: Cn1cc(-c2ccc3c(c2)CCN3C(=O)Cc2cccc(C(F)(F)F)c2)c2c(N)ncnc21
Summary of the method: as §1

[9] = compound: Cn1cc(-c2ccc3nnc(C(F)(F)c4ccc5ncccc5c4)n3n2)cn1
Summary of the method: as §1

tipifarnib = compound: Cn1cncc1[C@@](N)(c1ccc(Cl)cc1)c1ccc2c(c1)c(-c1cccc(Cl)c1)cc(=O)n2C [tipifarnib]
Summary of the method: as §1

mubritinib = compound: FC(F)(F)c1ccc(/C=C/c2nc(COc3ccc(CCCCn4ccnn4)cc3)co2)cc1 [mubritinib]
Summary of the method: as §1

UniProt P18754, sequence (P18754 whole entry, looked up): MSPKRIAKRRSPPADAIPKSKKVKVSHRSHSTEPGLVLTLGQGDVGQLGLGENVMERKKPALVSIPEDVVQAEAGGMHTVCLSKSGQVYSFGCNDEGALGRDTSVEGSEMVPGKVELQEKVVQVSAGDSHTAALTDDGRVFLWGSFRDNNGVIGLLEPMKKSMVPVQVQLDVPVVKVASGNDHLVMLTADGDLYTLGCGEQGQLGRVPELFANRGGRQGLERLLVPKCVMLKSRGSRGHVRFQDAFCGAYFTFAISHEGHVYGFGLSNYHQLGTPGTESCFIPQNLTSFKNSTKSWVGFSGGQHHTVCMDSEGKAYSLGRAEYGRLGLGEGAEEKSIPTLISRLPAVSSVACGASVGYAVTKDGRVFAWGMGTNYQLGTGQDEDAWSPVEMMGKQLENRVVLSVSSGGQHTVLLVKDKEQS
UniProt Q86UA6, sequence (Q86UA6 whole entry, looked up): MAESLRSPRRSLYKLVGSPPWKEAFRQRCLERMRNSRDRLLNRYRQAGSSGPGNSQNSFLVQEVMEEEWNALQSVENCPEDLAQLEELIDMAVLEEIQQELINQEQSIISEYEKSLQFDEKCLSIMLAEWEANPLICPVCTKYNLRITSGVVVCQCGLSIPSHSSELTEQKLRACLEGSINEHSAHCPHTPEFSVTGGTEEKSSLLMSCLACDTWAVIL
UniProt Q8NEM2, sequence (Q8NEM2 whole entry, looked up): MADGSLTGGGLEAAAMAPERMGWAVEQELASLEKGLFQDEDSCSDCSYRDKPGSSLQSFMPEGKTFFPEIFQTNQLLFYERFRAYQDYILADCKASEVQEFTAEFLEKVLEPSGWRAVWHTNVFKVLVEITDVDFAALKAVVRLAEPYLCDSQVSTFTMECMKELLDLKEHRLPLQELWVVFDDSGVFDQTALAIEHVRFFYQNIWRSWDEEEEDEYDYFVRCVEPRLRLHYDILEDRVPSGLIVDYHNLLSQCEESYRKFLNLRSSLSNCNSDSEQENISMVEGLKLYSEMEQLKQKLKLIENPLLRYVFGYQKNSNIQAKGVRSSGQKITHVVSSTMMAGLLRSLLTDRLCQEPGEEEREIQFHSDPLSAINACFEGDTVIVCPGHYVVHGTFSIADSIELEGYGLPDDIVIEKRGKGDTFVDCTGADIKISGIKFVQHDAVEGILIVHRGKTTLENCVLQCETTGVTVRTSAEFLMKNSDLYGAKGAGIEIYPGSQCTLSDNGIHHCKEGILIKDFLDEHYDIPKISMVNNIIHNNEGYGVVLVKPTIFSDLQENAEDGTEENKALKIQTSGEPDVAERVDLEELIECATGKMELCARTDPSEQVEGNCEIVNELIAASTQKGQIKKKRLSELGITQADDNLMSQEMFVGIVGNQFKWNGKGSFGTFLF
UniProt Q8IZQ5, sequence (Q8IZQ5 whole entry, looked up): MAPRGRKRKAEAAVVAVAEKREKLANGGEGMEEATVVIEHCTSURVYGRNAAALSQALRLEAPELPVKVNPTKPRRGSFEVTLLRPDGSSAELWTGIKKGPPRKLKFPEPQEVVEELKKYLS
UniProt Q9NR46, sequence (Q9NR46 whole entry, looked up): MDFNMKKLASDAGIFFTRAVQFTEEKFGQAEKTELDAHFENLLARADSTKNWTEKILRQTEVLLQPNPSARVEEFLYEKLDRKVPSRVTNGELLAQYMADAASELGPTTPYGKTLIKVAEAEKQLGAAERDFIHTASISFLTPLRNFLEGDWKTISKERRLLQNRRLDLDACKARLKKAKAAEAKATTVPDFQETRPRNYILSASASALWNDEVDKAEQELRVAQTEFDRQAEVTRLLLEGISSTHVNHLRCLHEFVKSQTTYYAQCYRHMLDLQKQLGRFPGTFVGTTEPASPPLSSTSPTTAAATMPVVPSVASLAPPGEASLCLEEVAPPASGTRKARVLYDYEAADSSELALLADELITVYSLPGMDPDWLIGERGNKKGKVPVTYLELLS
UniProt Q8IXJ6, sequence (Q8IXJ6 whole entry, looked up): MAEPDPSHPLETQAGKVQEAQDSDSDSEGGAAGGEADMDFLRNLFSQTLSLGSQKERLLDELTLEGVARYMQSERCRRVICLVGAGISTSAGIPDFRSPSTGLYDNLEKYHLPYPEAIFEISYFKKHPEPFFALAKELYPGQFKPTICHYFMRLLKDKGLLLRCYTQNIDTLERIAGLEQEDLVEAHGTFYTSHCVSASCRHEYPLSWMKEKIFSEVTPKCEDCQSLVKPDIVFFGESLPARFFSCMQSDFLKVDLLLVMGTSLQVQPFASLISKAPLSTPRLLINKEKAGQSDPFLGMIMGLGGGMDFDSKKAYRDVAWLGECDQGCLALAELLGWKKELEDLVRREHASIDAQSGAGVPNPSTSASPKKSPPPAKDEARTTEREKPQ
UniProt Q15287, sequence (Q15287 whole entry, looked up): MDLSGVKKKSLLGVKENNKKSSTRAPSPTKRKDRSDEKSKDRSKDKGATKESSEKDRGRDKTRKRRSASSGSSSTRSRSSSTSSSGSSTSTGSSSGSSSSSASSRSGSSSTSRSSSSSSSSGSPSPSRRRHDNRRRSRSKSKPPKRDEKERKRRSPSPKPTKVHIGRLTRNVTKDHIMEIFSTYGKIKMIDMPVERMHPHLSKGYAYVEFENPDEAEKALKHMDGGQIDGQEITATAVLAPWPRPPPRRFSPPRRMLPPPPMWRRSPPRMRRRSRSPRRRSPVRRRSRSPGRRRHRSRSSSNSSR
UniProt Q8N5L8, sequence (Q8N5L8 whole entry, looked up): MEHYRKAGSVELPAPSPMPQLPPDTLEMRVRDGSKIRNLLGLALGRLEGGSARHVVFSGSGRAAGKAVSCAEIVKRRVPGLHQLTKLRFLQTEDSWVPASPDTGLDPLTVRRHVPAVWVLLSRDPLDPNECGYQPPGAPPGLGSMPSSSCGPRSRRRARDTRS
UniProt Q5RL73, sequence (Q5RL73 whole entry, looked up): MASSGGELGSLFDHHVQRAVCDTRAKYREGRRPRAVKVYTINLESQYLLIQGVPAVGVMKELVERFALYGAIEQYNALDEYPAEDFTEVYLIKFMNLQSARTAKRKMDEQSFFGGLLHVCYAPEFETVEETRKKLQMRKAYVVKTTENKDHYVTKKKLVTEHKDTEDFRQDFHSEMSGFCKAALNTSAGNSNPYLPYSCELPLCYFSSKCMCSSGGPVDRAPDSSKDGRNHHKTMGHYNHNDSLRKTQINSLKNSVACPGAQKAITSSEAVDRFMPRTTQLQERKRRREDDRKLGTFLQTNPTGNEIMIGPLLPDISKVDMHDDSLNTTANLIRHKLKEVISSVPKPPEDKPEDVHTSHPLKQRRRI
UniProt Q13464, sequence (Q13464 whole entry, looked up): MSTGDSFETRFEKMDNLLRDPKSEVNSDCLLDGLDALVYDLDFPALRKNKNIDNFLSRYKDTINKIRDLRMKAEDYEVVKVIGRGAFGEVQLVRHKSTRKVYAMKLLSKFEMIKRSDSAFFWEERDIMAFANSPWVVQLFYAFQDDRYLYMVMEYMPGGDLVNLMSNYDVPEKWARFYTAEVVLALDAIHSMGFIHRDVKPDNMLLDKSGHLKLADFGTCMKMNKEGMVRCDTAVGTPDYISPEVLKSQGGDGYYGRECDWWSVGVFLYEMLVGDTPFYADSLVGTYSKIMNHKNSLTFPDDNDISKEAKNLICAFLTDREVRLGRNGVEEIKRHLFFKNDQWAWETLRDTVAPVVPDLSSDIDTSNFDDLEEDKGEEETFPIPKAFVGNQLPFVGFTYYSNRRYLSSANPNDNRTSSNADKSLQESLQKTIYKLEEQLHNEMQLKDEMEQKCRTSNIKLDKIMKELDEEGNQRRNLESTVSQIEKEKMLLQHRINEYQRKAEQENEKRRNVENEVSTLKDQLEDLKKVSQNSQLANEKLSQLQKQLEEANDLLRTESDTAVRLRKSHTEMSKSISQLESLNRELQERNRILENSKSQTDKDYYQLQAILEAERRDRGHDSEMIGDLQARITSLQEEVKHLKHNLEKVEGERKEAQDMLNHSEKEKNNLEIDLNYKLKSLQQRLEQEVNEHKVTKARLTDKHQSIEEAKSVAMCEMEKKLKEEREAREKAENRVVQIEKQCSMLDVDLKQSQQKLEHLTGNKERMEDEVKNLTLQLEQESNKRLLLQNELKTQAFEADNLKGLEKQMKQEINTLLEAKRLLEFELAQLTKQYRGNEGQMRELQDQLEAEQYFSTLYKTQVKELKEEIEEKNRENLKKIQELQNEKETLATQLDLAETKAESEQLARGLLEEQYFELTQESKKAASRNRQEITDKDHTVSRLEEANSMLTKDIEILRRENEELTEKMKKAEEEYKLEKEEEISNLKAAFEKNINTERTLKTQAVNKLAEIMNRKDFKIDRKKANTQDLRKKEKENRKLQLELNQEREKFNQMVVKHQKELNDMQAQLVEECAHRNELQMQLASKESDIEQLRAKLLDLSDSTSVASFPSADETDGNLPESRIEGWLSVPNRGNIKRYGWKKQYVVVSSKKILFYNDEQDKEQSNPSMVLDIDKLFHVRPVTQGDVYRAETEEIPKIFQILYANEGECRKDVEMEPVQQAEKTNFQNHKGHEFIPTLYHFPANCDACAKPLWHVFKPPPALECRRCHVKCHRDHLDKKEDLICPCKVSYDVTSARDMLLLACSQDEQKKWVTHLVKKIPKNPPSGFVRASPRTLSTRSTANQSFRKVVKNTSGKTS
UniProt Q9UKM9, sequence (Q9UKM9 whole entry, looked up): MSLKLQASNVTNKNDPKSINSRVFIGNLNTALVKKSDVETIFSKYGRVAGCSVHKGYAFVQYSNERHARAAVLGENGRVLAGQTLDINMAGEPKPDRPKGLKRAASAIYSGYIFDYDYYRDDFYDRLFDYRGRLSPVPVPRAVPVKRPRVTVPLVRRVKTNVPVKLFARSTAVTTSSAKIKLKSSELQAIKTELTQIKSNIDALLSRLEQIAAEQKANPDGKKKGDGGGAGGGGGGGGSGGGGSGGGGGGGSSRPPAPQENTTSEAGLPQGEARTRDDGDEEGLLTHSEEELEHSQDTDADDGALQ

Target | log2 fold change [1] | log2 fold change (crizotinib) | log2 fold change [2] | log2 fold change [3] | log2 fold change (duvelisib) | log2 fold change (gandotinib) | log2 fold change (tozasertib) | log2 fold change [4] | log2 fold change (doramapimod) | log2 fold change (ispinesib) | log2 fold change (bafetinib) | log2 fold change [5] | log2 fold change (nilotinib) | log2 fold change [6] | log2 fold change (dasatinib) | log2 fold change [7] | log2 fold change [8] | log2 fold change [9] | log2 fold change (tipifarnib) | log2 fold change (mubritinib)
RALY (UniProt Q9UKM9) | -0.149 | -0.068 | -0.138 | 0.316 | -0.161 | 0.098 | 0.051 | 0.043 | 0.01 | -0.082 | 0.077 | -0.069 | -0.029 | 0.051 | 0.249 | -0.151 | -0.596 | -0.011 | -0.118 | -0.257
SIRT2 (UniProt Q8IXJ6) | 0.042 | -0.015 | -0.002 | 0.072 | -0.048 | 0.002 | -0.099 | -0.032 | -0.009 | -0.001 | -0.041 | -0.003 | 0.061 | -0.006 | -0.032 | -0.051 | 0.104 | -0.002 | 0.027 | 0.067
SHCBP1 (UniProt Q8NEM2) | 0.092 | -0.077 | 0.043 | 0.119 | -0.021 | -0.124 | 0.098 | 0.169 | 0.02 | -0.096 | -0.017 | 0.041 | -0.207 | -0.459 (active) | -0.091 | 0.003 | 0.223 | 0.004 | 0.299 | 0.1
SH3GLB2 (UniProt Q9NR46) | 0.031 | -0.104 | -0.101 | 0.013 | -0.022 | -0.183 | 0.014 | 0.073 | 0.013 | -0.052 | -0.029 | 0.044 | -0.051 | -0.15 | -0.147 | -0.066 | 0.006 | -0.1 | -0.091 | 0.098
RRP12 (UniProt Q5JTH9) | -0.056 | -0.074 | -0.242 | 0.811 (active) | -0.014 | 0.074 | -0.092 | 0.053 | 0.203 | -0.172 | 0.01 | -0.036 | -0.082 | 0.088 | -0.028 | 0.184 | -0.136 | -0.123 | -0.035 | -0.096
RNPS1 (UniProt Q15287) | 0.018 | -0.109 | 0.114 | -0.019 | -0.091 | 0.089 | 0.108 | -0.028 | -0.104 | 0.042 | -0.073 | -0.032 | -0.035 | -0.62 (active) | -0.007 | -0.12 | -0.037 | 0.011 | -0.084 | 0.003
RCC1 isoform 2 (UniProt P18754) | 0.418 (active) | -0.032 | 0.13 | -0.04 | 0.158 | -0.1 | -0.002 | 0.154 | -0.008 | -0.007 | 0.013 | 0.002 | 0.069 | -0.137 | -0.159 | 0 | 0.139 | -0.004 | -0.112 | 0.296
RPAIN isoform 8 (UniProt Q86UA6) | -0.024 | 0.144 | 0.385 | -0.039 | 0.123 |  | 0.07 | 0.078 | -0.04 | -0.155 | -0.064 |  |  |  | -0.043 |  | -0.022 | -0.142 | -0.042 | 
ROCK1 (UniProt Q13464) | 0.016 | -0.017 | 0.042 |  | -0.019 | -0.025 | 0.015 | 0.027 | -0.025 | -0.069 | -0.017 | -0.006 | -0.03 | 0.007 | -0.028 | 0.034 | -0.006 | 0.01 | -0.037 | 0.062
RBM48 isoform 2 (UniProt Q5RL73) | 0.081 | 0.25 | -0.069 | -0.06 |  | 0.152 | -0.245 |  | 0.041 | 0.072 | 0.118 | -0.012 | 0.13 | -0.006 |  | -0.034 | 0.047 | -0.457 | 0.127 | 
RPP25L (UniProt Q8N5L8) | -0.031 | 0.059 | -0.014 | 0.145 | 0.06 | 0.045 | -0.01 | -0.019 | -0.005 | -0.027 | 0.143 | -0.04 | 0.044 | -0.087 | 0.09 | -0.031 | -0.058 | 0.004 | 0.044 | -0.004
SELENOH (UniProt Q8IZQ5) | -0.19 | 0 | -0.014 | -0.022 | -0.101 | -0.12 | -0.008 | -0.051 | -0.018 | 0.036 | 0.042 | 0.21 | -0.02 | 0.011 | 0.076 | 0.012 | -0.039 | 0.036 | -0.01 | -0.009
